Hits are enriched below; roughly 19% of the tested compounds scored in any of these assays.
DT40 TDP1 CPT: qHTS for Inhibitors of human tyrosyl-DNA phosphodiesterase 1 (TDP1): qHTS in cells in presence of CPT | chicken DT40 Tdp1-/-;hTDP1 cells + 20 nM CPT, ATP luminescence, 48 h | Potency, µM (highest dose often 46.2 µM), without a hit: at the highest dose activity change, negative = growth inhibition, hits mostly inhibitors | hit rate 12% among 420,000 | AID 686979, 2013; also: potency is read from the fitted curve at half-maximal effect; nearly all actives have a fitted effect of over 55% in size
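Chicken DT40 Tdp1-/- cells complemented with human TDP1, 400 cells/well, exposed to compounds plus 20 nM camptothecin for at least 48 h at 37 C; viability read as ATP content by CellTiter-Glo luminescence.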
HT1080-NT tox: qHTS for induction of synthetic lethality in tumor cells producing 2HG: qHTS for the HT-1080-NT fibrosarcoma cell line; hit rate 1.6% among 360,000; Potency, µM (highest dose often 46.1 µM), for the others: at the top dose activity, negative = less viability, usual class: cytotoxic; HT-1080-NT fibrosarcoma viability, CellTiter-Glo ATP luminescence, 48 h; AID 686970, 2013;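 also: NT is the 2HG producing partner of a matched IDH1 knockdown line; potency is read from the fitted curve at half-maximal effect; 0% = DMSO-treated cells and -100% = media-only wells without cells; nearly all actives have a fitted effect of over 55% in size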
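Luminescent CellTiter-Glo readout after 48 hours of compound exposure at 37 degrees C defined viability of HT-1080-NT cells. Activity was normalized to DMSO wells and cell-free media wells; concentration-response curves were fitted and assigned curve classes.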
IL-1B inflam inh: qHTS for Inhibitors of Inflammasome Signaling: IL-1-beta AlphaLISA Primary Screen. THP-1 LPS/ATP IL-1B secretion, AlphaLISA, 16 h; hits give low values. activity change, % at 57.5 µM. hit rate 4.7% among 360,000. AID 743279, 2014; in the data active = activity change below about -50%; inconclusive = mostly about -30% to -49%
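Secreted IL-1B measured by AlphaLISA bead assay after 16 h compound exposure of THP-1 cells; compounds (final up to 57.5 uM) added 1 h before LPS (250 ng/mL) and ATP (1.25 mM) stimulation; lower signal means less secretion.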
TDP1 cell noCPT: qHTS for Inhibitors of human tyrosyl-DNA phosphodiesterase 1 (TDP1): qHTS in cells in absence of CPT; DT40 Tdp1-/- hTDP1 cells, no CPT, ATP luminescence, 48 h; hit rate 15% among 420,000; AID 686978, 2013; Potency, µM (titrated, usually from 46.2 µM), for the others: top-dose activity change, negative = growth inhibition, most hits filed as inhibitors; also: potency is read from the fitted curve at half-maximal effect; nearly all actives have a fitted effect of over 55% in size
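Growth of hTDP1-complemented DT40 Tdp1-knockout cells is measured by ATP luminescence after at least 48 hr compound exposure at 37 °C, with DMSO substituting for the 20 nM CPT used in the parallel screen.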
uPA surface inh: qHTS for Inhibitors of Cell Surface uPA Generation; Potency, µM (doses to about 38.3 µM), for inactives: at the highest dose activity change, negative = inhibition, usual class: inhibitors; hit rate 0.31% among 330,000; cell surface uPA generation assay, qHTS; active = well fitted inhibition curve with a large enough effect; inconclusive = small, poorly fitted or top-dose-only effect; inactive = no such curve, though single readings can be large or run the other way; tested in mouse RAW 264.7 cells; also: potency is read from the fitted curve at half-maximal effect; nearly all actives have a fitted effect of over 55% in size
HT1080 IDH1KD tx: qHTS for induction of synthetic lethality in tumor cells producing 2HG: qHTS for the HT-1080-IDH1KD cell line; AID 686971, 2013; HT-1080 IDH1 knockdown viability, ATP luminescence, 48 h; hit rate 2% among 360,000; Potency, µM (top dose mostly 46.1 µM), for the others: at the top dose activity, negative = toxicity, actives largely listed as cytotoxic;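 also: potency is read from the fitted curve at half-maximal effect; 0% = DMSO wells and -100% = cell-free medium wells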
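In this qHTS, HT-1080 cells depleted of IDH1 are exposed for 48 h at 37 °C to compound titrations. Toxicity is scored from CellTiter-Glo luminescence, with DMSO as full viability and medium alone as none.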
Starred values were filed as active, the others as inactive; ? = inconclusive; . = no result given; ! = not active in a repeat; [ ] = another dose, or the depositor's remark. Unless noted, calls follow the shape of the dose curve; as a rule, active = well fitted curve in the direction sought with a large enough effect; inconclusive = small, poorly fitted or top-dose-only effect, or another doubt; inactive = no such curve, though single readings can be large; an effect the other way counts as inactive or inconclusive. Unless noted, % is scaled to controls: 0 for no effect and ±100 for the full control effect.

SMILES | DT40 TDP1 CPT | HT1080-NT tox | IL-1B inflam inh | TDP1 cell noCPT | uPA surface inh | HT1080 IDH1KD tx
CC(C)=CCN1CCN(Cc2nc(-c3ccc(F)cc3)cs2)CC1CCO (stereo not drawn) | ? | 4% | -11 | ? | 0% | -20%
COc1cccc(CNC(=O)c2ccc(CS(=O)(=O)Cc3ccccc3C)o2)c1 | 29µM* | -24% | 49 | 23µM* | -2% | 0%
O=C(N[C@@H]1CCC(=O)N(CC[C@H](Oc2ccccc2)c2ccccc2)CC1)OCc1ccccc1 | 15µM* | -23% | -26 | ? | 1% | -2%
CCCCc1ccc(NC(=O)CSc2nc(=O)n(CCN3CCOCC3)c3c2CCC3)cc1 | 9% | 6% | -70* | -22% | -4% | 3%
Cc1cccc(C)c1NC(=O)C(CCc1ccccc1)n1c(=O)c(-c2ccccc2)nc2ccccc21 (stereo not drawn) | 3.3µM* | ? | -4 | 4.1µM* | . | ?
CC(=O)N1N=C(c2ccc(C(C)(C)C)cc2)OC1(C)C | 15µM* | -18% | 0 | 10µM* | -1% | -18%
COc1ccc(-c2oc3ccc(-c4cc(OC)c(OC)c(OC)c4)cc3c2-c2ccc(OC)nc2)cc1 | 15µM* | -9% | -4 | 12µM* | 6% | -22%
COc1ccc(-c2nc(-c3cccnc3)no2)cc1 | ? | 13% | 0 | 16µM* | ? | 12%
C=CCNCC(=O)Nc1sc2c(c1C(=O)Nc1ccc(OC)cc1OC)CCC2 | ? | 10% | -24 | ? | 1% | 11%
COC(=O)c1scc(-c2ccc(C)cc2)c1S(=O)(=O)N1CCN(c2ccccc2)CC1 | 12µM* | . | . | 9.2µM* | . | .
Cc1ccc(/C=N/NC(=O)c2cc(-c3ccncc3)nc3ccccc23)o1 | 2.9µM* | ? | 59 | 2.6µM* | -13% | 1.8µM*
COc1ccc(Oc2ncc3nc(-c4ccc(OC)cc4)c(=O)n(CCC#N)c3n2)cc1 | 11% | . | . | -8% | . | .
O=C(/C=C/c1ccc2c(c1)OCO2)c1ccc[nH]1 | 23% | -10% | -95* | ? | -2% | -2%
CCCn1cc(S(=O)(=O)c2cc(C)ccc2C)c(=O)c2cc(F)c(N3CCCCCC3)cc21 | ? | . | . | -84% | . | .
Cc1cccc(N2CCN(C(=O)c3cc(S(=O)(=O)N4CCOCC4)cn3C)CC2)c1C | ? | 0% | ? | ? | 0% | -1%
COc1ccccc1CNC(=O)c1ccoc1C | 5% | 20% | -16 | -11% | . | 5%
O=C(Nc1cccc(S(=O)(=O)N2CCCC2)c1)c1cc(-c2ccccn2)nc2ccccc12 | 23µM* | -27% | ? | 21µM* | 8% | -6%
COc1ccc(-c2nc3ccc(NS(=O)(=O)c4ccccc4)cc3o2)cc1 | ? | . | . | -105% | . | .
CCC(=O)N1CCC1(C)C(=O)Nc1ncc(C)s1 (stereo not drawn) | -20% | 1% | 7 | -3% | . | 15%
CC(=O)Nc1cc[n+](CC(=O)c2ccc(Cl)cc2)cc1 | 8% | 8% | 0 | -11% | 3% | 7%
O=C1/C(=C/c2ccccc2F)SC(=S)N1CC(=O)N1CCCCC1c1cccnc1 (stereo not drawn) | 3.7µM* | -2% | -61* | 3.7µM* | -4% | -10%
Cn1nc(C(C)(C)C)cc1C(=O)N1CCCCC1c1cc(C(=O)NCc2cccnc2)no1 (stereo not drawn) | 23µM* | 6% | 20 | 21µM* | . | 8%
COc1ncc2nc(CCc3ccccc3)c(=O)n(CCC#N)c2n1 | -2% | . | . | -29% | . | .
O=C1NC[C@@H](c2ccccc2)OC(=O)[C@@H](Cc2ccc(F)cc2)CC/C=C/C[C@@H]1CC(=O)N(CCO)Cc1ccccc1 | 16µM* | -21% | ? | 15µM* | . | .
O=[N+]([O-])c1ccc(C2=NN(c3ccccc3)C(c3ccco3)C2)cc1 (stereo not drawn) | -27% | -1% | -19 | ? | 11% | 9%
SMILES | DT40 TDP1 CPT | HT1080-NT tox | IL-1B inflam inh | TDP1 cell noCPT | uPA surface inh | HT1080 IDH1KD tx
COc1cccc(/C=C/C(=O)c2ccc3c(c2)OCO3)c1OC | ? | -10% | -20 | 18µM* | -13% | ?
O=C(NC(=S)N(CCO)Cc1ccccc1)c1ccc(F)cc1Cl | 3% | 5% | -2 | 6% | -5% | 16%
Cc1ccc(-n2nnc3c(=O)oc4ccccc4c32)cc1 | 5.8µM* | ? | 14 | 21µM* | 10% | ?
CC(CNC(=O)CN1C(=O)c2cccnc2Oc2ccc(Cl)cc21)c1ccccc1 (stereo not drawn) | ? | 8% | 2 | ? | 10% | 1%
CC(=O)OC(C)C1C2=C(C(=O)CC1(C)O)C(=O)c1c(ccc(-c3ccc4c(c3O)C(=O)C3=C(C4=O)C(C(C)OC(C)=O)C(C)(O)CC3=O)c1O)C2=O (stereo not drawn) | 1.2µM* | -9% | 5 | 1.5µM* | 7% | -12%
CC(=O)Nc1cccc(NC(=O)c2c(-c3ccccc3)c(-c3ccccc3)nn(C)c2=O)c1 | ? | . | . | -29% | . | .
CCCCn1c(N)c(N(CC(C)C)C(=O)CSCc2cccc(C)c2)c(=O)[nH]c1=O | 23% | 2% | -12 | 11% | -4% | -9%
O=C(NC1CC1)C1CCN(c2ncccn2)CC1 | 0% | -1% | -1 | 5% | 0% | 10%
O=C(Nc1cccc(Cl)c1)Nc1cccc(Cl)c1 | 15µM* | ? | -21 | 12µM* | 1% | -21%
COc1ccc(NC(=O)CN(C)Cc2c(F)cccc2Cl)cc1S(=O)(=O)N1CCCCC1 | 7% | 12% | -3 | 2% | 3% | 17%
COc1ccc2c(c1OC)C(=O)OC2C1c2c(cc3c(c2OC)OCO3)CCN1C (stereo not drawn) | ? | ? | -10 | 18µM*! | ? | -20%
Nc1nc(CCl)nc(N(c2ccccc2)c2ccccc2)n1 | ? | ? | -102* | ? | 0% | 2.9µM*
CCCSc1nc2cc(OC)c(OC)cc2c(=N)n1CCCN1CCOCC1 | 16µM* | 15µM* | -52* | 23µM* | -5% | ?
COC(=O)c1c(NC(C)=O)c2c3c(sc2n1Cc1cc(C)ccc1C)CCCC3 | -18% | . | . | -56% | . | .
O=C(N/N=C\C=C\c1ccc2c(c1)OCO2)c1ccc(F)cc1 | 27% | -16% | -16 | -20% | -3% | -7%
Cc1ccnc(NC(=O)CCN2C(=O)c3ccccc3S2(=O)=O)n1 | -2% | 2% | 4 | -16% | 6% | -1%
CCc1ccc(N2CCN(C(=O)N3CCOCC3)CC2)cc1 | 8% | 22% | -4 | -15% | -1% | 14%

Screening results deposited in PubChem by National Center for Advancing Translational Sciences (NCATS).
